From PubChem BioAssay
Active and inactive are the calls of the source.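 How the source made its calls: active means luciferase signal above three times the same-plate solvent-only control wells; inactive means the rest.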

molecular target: Mitogen-activated protein kinase 7 (Homo sapiens) (UniProt Q13164); experiment: ERK5 transactivation activators in reporter cells, primary screen, cell-based, HTS (AID 1508626); conditions: HeLa Gal4-ERK5 transactivation, 18 h, at 5 µM, active compounds read high;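 further: luciferase driven by Gal4-ERK5 fusion binding five Gal4 sites before minimal TATA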
Sequence (Q13164 whole entry, looked up, the tested form may be a part): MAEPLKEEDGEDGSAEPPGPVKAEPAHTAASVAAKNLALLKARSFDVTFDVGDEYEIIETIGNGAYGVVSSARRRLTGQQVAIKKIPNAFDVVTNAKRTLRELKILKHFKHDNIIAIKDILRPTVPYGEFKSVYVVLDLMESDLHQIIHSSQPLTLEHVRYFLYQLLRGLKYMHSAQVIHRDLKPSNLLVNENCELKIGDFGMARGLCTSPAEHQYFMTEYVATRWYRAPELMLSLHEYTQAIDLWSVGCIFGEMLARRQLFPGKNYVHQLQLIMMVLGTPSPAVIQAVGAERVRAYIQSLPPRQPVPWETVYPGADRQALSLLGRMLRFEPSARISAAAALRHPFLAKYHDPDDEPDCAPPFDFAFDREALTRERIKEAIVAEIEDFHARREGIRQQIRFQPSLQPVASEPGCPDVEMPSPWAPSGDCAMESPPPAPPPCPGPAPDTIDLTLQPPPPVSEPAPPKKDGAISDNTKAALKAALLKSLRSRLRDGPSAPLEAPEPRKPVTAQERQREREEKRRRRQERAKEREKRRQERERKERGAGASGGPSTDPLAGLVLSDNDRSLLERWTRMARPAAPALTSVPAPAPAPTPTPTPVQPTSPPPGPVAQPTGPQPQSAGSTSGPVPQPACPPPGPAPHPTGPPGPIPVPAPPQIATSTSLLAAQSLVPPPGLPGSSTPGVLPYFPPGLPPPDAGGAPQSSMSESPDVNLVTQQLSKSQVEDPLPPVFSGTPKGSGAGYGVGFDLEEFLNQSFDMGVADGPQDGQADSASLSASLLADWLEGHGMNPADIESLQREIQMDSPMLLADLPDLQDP

Compound | luciferase signal
Nc1ncnc2c1ncn2[C@H]1C[C@H](O)[C@@H](CO)O1 | 136 AU (inactive)
CC(=O)O[C@H]1CC[C@]2(C)[C@H]3CC=C4[C@@H]5CC(C)(C)CC[C@]5(C)CC[C@@]4(C)[C@]3(C)CC[C@H]2C1(C)C | 64 AU (inactive)
CC(C)(O)[C@@H]1CC[C@](C)([C@H]2[C@@H](O)C[C@@]3(C)[C@@H]4C[C@H](O[C@@H]5O[C@H](CO)[C@@H](O)[C@H](O)[C@H]5O)[C@H]5C(C)(C)[C@@H](O[C@@H]6OC[C@@H](O)[C@H](O)[C@H]6O)CC[C@@]56C[C@@]46CC[C@]23C)O1 | 52 AU (inactive)
CO/N=C1\C[C@]2(C[C@@H]3C[C@@H](C/C=C(\C)C[C@@H](C)/C=C/C=C4\CO[C@@H]5[C@H](O)C(C)=C[C@@H](C(=O)O3)[C@]45O)O2)O[C@H](/C(C)=C/C(C)C)[C@H]1C | 40 AU (inactive)
Cc1cccc2c3c(ccc12)C1=C(C(=O)C3=O)[C@@H](C)CO1 | 156 AU (inactive)
O=C(O)/C=C/c1ccccc1 | 52 AU (inactive)
CC1(C)CCCC2(C)C3C(O)CC2(C)C(O)C31 (stereo not given) | 64 AU (inactive)
CCCCCCCCCCCC[C@@H](C(=O)O)[C@H](C)C(=O)O | 32 AU (inactive)
CC(=O)O[C@@H]1C=C[C@@]2(C)C(C[C@@H](OC(C)=O)[C@@]3(C)C4=CC(=O)O[C@@H](c5ccoc5)[C@]4(C)CCC23)C1(C)C (stereo not given in full) | 20 AU (inactive)
C[C@@]12CCc3occc3[C@H]1CC[C@@]13C[C@@H](CC[C@H]12)[C@@](O)(CO)C3 | 40 AU (inactive)
COc1ccc(/C=C/C(=O)c2ccc(O)cc2O)cc1OC | 60 AU (inactive)
NCCC(=O)c1ccccc1N | 88 AU (inactive)
O=c1c2cc(O)c(O)cc2oc2cc(O)c([C@@H]3O[C@H](CO)[C@@H](O)[C@H](O)[C@H]3O)c(O)c12 | 48 AU (inactive)
O[C@H]1[C@H](O)[C@@H](O)C2OC[C@H]1O2 | 60 AU (inactive)
O=S(=O)([O][Al])OC[C@H]1O[C@@](COS(=O)(=O)[O][Al])(O[C@H]2O[C@H](COS(=O)(=O)[O][Al])[C@@H](OS(=O)(=O)[O][Al])[C@H](OS(=O)(=O)[O][Al])[C@H]2OS(=O)(=O)[O][Al])[C@@H](OS(=O)(=O)[O][Al])[C@@H]1OS(=O)(=O)[O][Al] | 84 AU (inactive)
CCCCCCCCCCCCCCC(C(=O)O)C(O)(CC(=O)OC)C(=O)O (stereo not given) | 64 AU (inactive)
C[C@@H]1CC[C@@]2(OC1)O[C@H]1C[C@H]3[C@@H]4CC[C@@H]5C[C@@H](O)CC[C@]5(C)[C@H]4CC[C@]3(C)[C@H]1[C@@H]2C | 20 AU (inactive)
NC(=O)CCCCC(S)CCS (stereo not given) | 32 AU (inactive)
COC(=O)/C=C/C(C)=C\C=C\C(C)=C\C=C\C=C(C)\C=C\C=C(C)\C=C\C(=O)O | 64 AU (inactive)
CC(C)=CCC/C(C)=C/CC/C(C)=C/CC/C(C)=C/CO | 0 AU (inactive)
CO/N=C(/C(=O)NC1C(=O)N2C(C(=O)O)=C(CSc3nc(=O)c(=O)[nH]n3C)CS[C@H]12)c1csc(N)n1 (stereo not given in full) | 52 AU (inactive)
CC(=O)O[C@@](C)(CCC=C(C)C)C1CC=C(C)CC1 (stereo not given in full) | 72 AU (inactive)
CC1CCC2(OC1)OC1CC3C4CCC5C[C@@H](O)CCC5(C)C4=CCC3(C)C1C2C (stereo not given in full) | 644 AU (active)
CC(C)CCC[C@@H](C)[C@H]1CC[C@H]2[C@@H]3C=CC4=CC(=O)CC[C@]4(C)[C@H]3CC[C@]12C | 44 AU (inactive)
COc1cc(-c2cc(=O)c3c(O)c(OC)c(OC)c(OC)c3o2)cc(OC)c1OC | 40 AU (inactive)
CC1(C)CC2C1CC[C@]1(C)CCC3C(C(=O)O)CC(=O)O[C@@]32C1 (stereo not given in full) | 56 AU (inactive)
CC(C)(O)[C@H]1CC[C@]2(C)[C@H]3CC[C@@H]4[C@@]5(C)CCCC(C)(C)[C@@H]5[C@@H](O)C[C@@]4(C)[C@]3(C)CC[C@@H]12 | 84 AU (inactive)
O=c1c(O)c(-c2ccccc2)oc2cccc(O)c12 | 60 AU (inactive)
CC(C)CCC[C@@H](C)[C@H]1CC[C@H]2[C@@H]3CC[C@H]4C[C@H](O)CC[C@]4(C)[C@H]3CC[C@]12C | 140 AU (inactive)
CO/N=C(/C(=O)N[C@@H]1C(=O)N2C(C(=O)OCOC(=O)C(C)(C)C)=C(/C=C\c3scnc3C)CS[C@H]12)c1csc(N)n1 | 132 AU (inactive)
